The results in this text go back to PMC9911399, “Two distinct binding modes provide the RNA-binding protein RbFox with extraordinary sequence specificity”.

Sequences and labels used below:
T1: RBFOX1 RRM RbFoxmut (Fox-RRM*) (Homo sapiens, UniProt Q9NWB1 109-208, R118D;E147R;N151S;E152T)
T1 sequence: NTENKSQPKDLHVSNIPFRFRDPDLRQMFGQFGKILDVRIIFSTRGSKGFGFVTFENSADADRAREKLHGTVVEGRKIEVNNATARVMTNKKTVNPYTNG

B1: CGCUCCU (DNA:RNA)
RNA: GGGAGACCGGAAUUCAGAUUGUCCCGCUCCUUUAAAUCCCGUCGUAGCCACCA
DNA 1: CAATCTGAATTCCGGTCTCCC
DNA 2: TGGTGGCTACGACGGGATT
B2: GGAGGUA (DNA:RNA)
RNA: B1 RNA with C25G, C27A, U28G, C29G, C30U, U31A
DNA 1: CAATCTGAATTCCGGTCTCCC
DNA 2: TGGTGGCTACGACGGGATT
B3: GGCCGUU (DNA:RNA)
RNA: B1 RNA with C25G, U28C, C29G, C30U
DNA 1: CAATCTGAATTCCGGTCTCCC
DNA 2: TGGTGGCTACGACGGGATT
B4: GUUUUCU (DNA:RNA)
RNA: B1 RNA with C25G, G26U, C27U, C29U
DNA 1: CAATCTGAATTCCGGTCTCCC
DNA 2: TGGTGGCTACGACGGGATT
B5: AGAACGU (DNA:RNA)
RNA: B1 RNA with C25A, C27A, U28A, C30G
DNA 1: CAATCTGAATTCCGGTCTCCC
DNA 2: TGGTGGCTACGACGGGATT
B6: GAACGUG (DNA:RNA)
RNA: GGGAGACCGGAAUUCAGAUUGUCCGAACGUGUUAAAUCCCGUCGUAGCCACCA
DNA 1: CAATCTGAATTCCGGTCTCCC
DNA 2: TGGTGGCTACGACGGGATT
B7: GAGAACG (DNA:RNA)
RNA: B6 RNA with A27G, C28A, G29A, U30C
DNA 1: CAATCTGAATTCCGGTCTCCC
DNA 2: TGGTGGCTACGACGGGATT
B8: UGAACGU (DNA:RNA)
RNA: B1 RNA with C25U, C27A, U28A, C30G
DNA 1: CAATCTGAATTCCGGTCTCCC
DNA 2: TGGTGGCTACGACGGGATT
B9: CAGAACG (DNA:RNA)
RNA: B1 RNA with G26A, C27G, U28A, C29A, U31G
DNA 1: CAATCTGAATTCCGGTCTCCC
DNA 2: TGGTGGCTACGACGGGATT
B10: AGGACCG (DNA:RNA)
RNA: B1 RNA with C25A, C27G, U28A, U31G
DNA 1: CAATCTGAATTCCGGTCTCCC
DNA 2: TGGTGGCTACGACGGGATT
B11: GUGAACG (DNA:RNA)
RNA: B6 RNA with A26U, A27G, C28A, G29A, U30C
DNA 1: CAATCTGAATTCCGGTCTCCC
DNA 2: TGGTGGCTACGACGGGATT
B12: GGGAACG (DNA:RNA)
RNA: B1 RNA with C25G, C27G, U28A, C29A, U31G
DNA 1: CAATCTGAATTCCGGTCTCCC
DNA 2: TGGTGGCTACGACGGGATT
B13: AGGAACG (DNA:RNA)
RNA: B1 RNA with C25A, C27G, U28A, C29A, U31G
DNA 1: CAATCTGAATTCCGGTCTCCC
DNA 2: TGGTGGCTACGACGGGATT
B14: UGGACAG (DNA:RNA)
RNA: B1 RNA with C25U, C27G, U28A, C30A, U31G
DNA 1: CAATCTGAATTCCGGTCTCCC
DNA 2: TGGTGGCTACGACGGGATT
B15: CCUUCUU (DNA:RNA)
RNA: B1 RNA with G26C, C27U, C30U
DNA 1: CAATCTGAATTCCGGTCTCCC
DNA 2: TGGTGGCTACGACGGGATT
B16: UCGGAUG (DNA:RNA)
RNA: B6 RNA with G25U, A26C, A27G, C28G, G29A
DNA 1: CAATCTGAATTCCGGTCTCCC
DNA 2: TGGTGGCTACGACGGGATT
B17: GAAGCGU (DNA:RNA)
RNA: B6 RNA with C28G, G29C, U30G, G31U
DNA 1: CAATCTGAATTCCGGTCTCCC
DNA 2: TGGTGGCTACGACGGGATT
B18: CGCAUGU (DNA:RNA)
RNA: B1 RNA with U28A, C29U, C30G
DNA 1: CAATCTGAATTCCGGTCTCCC
DNA 2: TGGTGGCTACGACGGGATT
B19: CGCAUUG (DNA:RNA)
RNA: B1 RNA with U28A, C29U, C30U, U31G
DNA 1: CAATCTGAATTCCGGTCTCCC
DNA 2: TGGTGGCTACGACGGGATT
B20: GUUUUUU (DNA:RNA)
RNA: B1 RNA with C25G, G26U, C27U, C29U, C30U
DNA 1: CAATCTGAATTCCGGTCTCCC
DNA 2: TGGTGGCTACGACGGGATT
B21: GCAUGUU (DNA:RNA)
RNA: B6 RNA with A26C, C28U, G31U
DNA 1: CAATCTGAATTCCGGTCTCCC
DNA 2: TGGTGGCTACGACGGGATT
B22: CCGCAUG (DNA:RNA)
RNA: B6 RNA with G25C, A26C, A27G, G29A
DNA 1: CAATCTGAATTCCGGTCTCCC
DNA 2: TGGTGGCTACGACGGGATT
B23: GCAAUGU (DNA:RNA)
RNA: B6 RNA with A26C, C28A, G29U, U30G, G31U
DNA 1: CAATCTGAATTCCGGTCTCCC
DNA 2: TGGTGGCTACGACGGGATT
B24: CCCCGCA (DNA:RNA)
RNA: B1 RNA with G26C, U28C, C29G, U31A
DNA 1: CAATCTGAATTCCGGTCTCCC
DNA 2: TGGTGGCTACGACGGGATT
B25: GCAUAGU (DNA:RNA)
RNA: B1 RNA with C25G, G26C, C27A, C29A, C30G
DNA 1: CAATCTGAATTCCGGTCTCCC
DNA 2: TGGTGGCTACGACGGGATT
B26: GCCAUGU (DNA:RNA)
RNA: B1 RNA with C25G, G26C, U28A, C29U, C30G
DNA 1: CAATCTGAATTCCGGTCTCCC
DNA 2: TGGTGGCTACGACGGGATT

Where a chain is given by its changes, count along the chain named. The full ranking holds about 16,000 sequences; the median of “ka relative to ugcaugu” is about 0.096, and the highest 2% start at about 0.35. The sample as a whole holds a higher share of the highest values than the screen did.

The test addresses T1, RBFOX1 RRM RbFoxmut (Fox-RRM*). The test can be described thus: EMSA; HiTS-Eq, 1 nM pool, 10 min; buffer printed only for the single-RNA assays: 10 mM Tris pH 7.5, 150 mM NaCl, 3.4 mM EDTA, 0.001% NP-40, 30 C. The note with it: tags: His6 N-terminal (pET28a); label: 5' 32P. The procedure, abridged:
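A pool of RNA with 7 randomized nucleotides, 5′-radiolabelled and with DNA-annealed flanks, was equilibrated at 1 nM for 10 min in 50 µL with purified RbFox RRM, wild type or mutant, across increasing protein concentrations. Free RNA was separated by 8% native PAGE, excised, reverse-transcribed, barcoded by PCR and sequenced. Relative association constants were obtained from read-count changes of each RNA species versus the control reaction and normalised to the cognate motif.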
In general terms: A gel shift assay detects complexes by their altered migration in electrophoresis.
Take B1: the binding signal is 0.0521 KA relative to UGCAUGU. Next, B2: 0.121 KA relative to UGCAUGU; B3: 0.0754 KA relative to UGCAUGU; B4: 0.0724 KA relative to UGCAUGU. As to B5, the binding signal is 0.149 KA relative to UGCAUGU.

As for B6, the binding signal is 0.226 KA relative to UGCAUGU. Next, B7: 0.347 KA relative to UGCAUGU; B8: 0.242 KA relative to UGCAUGU. Next, B9: 0.168 KA relative to UGCAUGU.

Consider B10, for which the binding signal was 0.183 KA relative to UGCAUGU. For B11 the value was 0.538 KA relative to UGCAUGU. For B12 the value was 0.472 KA relative to UGCAUGU; for B13, 0.576 KA relative to UGCAUGU. Next, B14: 0.0526 KA relative to UGCAUGU. Turning to B15, the binding signal is 0.0561 KA relative to UGCAUGU. As to B16, the binding signal was 0.119 KA relative to UGCAUGU. B17: the binding signal was 0.0921 KA relative to UGCAUGU. Next, B18: 1.08 KA relative to UGCAUGU. For B19 the value was 0.179 KA relative to UGCAUGU; for B20, 0.0932 KA relative to UGCAUGU; for B21, 0.776 KA relative to UGCAUGU. For B22 the value was 1.13 KA relative to UGCAUGU; for B23, 0.12 KA relative to UGCAUGU; for B24, 0.118 KA relative to UGCAUGU. Turning to B25, the binding signal is 0.192 KA relative to UGCAUGU.

For B26, the binding signal was 0.188 KA relative to UGCAUGU.
